{
  "source": "PubChem BioAssay AID1626",
  "about": "(SRMLSC, 2009)",
  "note": "Hit rate of the full screen: of about 220,000 compounds, about 2,000 (0.91%) were called active. Another 2% or so got no clear call; they are omitted. Only a sample is shown. Measured potencies and affinities stand elsewhere. Values without a mark were called inactive. No stated cut-off is given here; in the data, inconclusive means inhibition above about 80% without an active follow-up result; inactive means below that; test concentration not stated here.",
  "data": [
    {"assay": "M. tuberculosis H37Rv growth inhibitors, H37Rv strain (AID 1626);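 further: bacteria incubated seven days before Alamar blue readout; 0% = bacteria only wells and 100% = bacteria with antibiotic wells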", "settings": "active compounds read high, concentration not given here", "units": {"inhibition": "%"}, "values": [
      {"smiles": "N#Cc1cccnc1N1CCC(C(N)=O)CC1", "inhibition": -8.98},
      {"smiles": "O=C(N/N=C/c1ccc2c(c1)OCO2)C(=O)Nc1ccc2ccccc2c1", "inhibition": 1.96},
      {"smiles": "O=c1c2ccccc2nc(-c2ccc(Cl)cc2Cl)n1O", "inhibition": 1.38},
      {"smiles": "CSc1ccccc1NC(=O)c1ccc(C)o1", "inhibition": -1.2},
      {"smiles": "COc1ccc2c(c1)Sc1ccccc1N2CCN(C)C", "inhibition": 2.43},
      {"smiles": "CN(C)CCCN1c2ccccc2Sc2ccccc21", "inhibition": -4.11},
      {"smiles": "O=c1[nH]c2cccnc2c2ccsc12", "inhibition": -1.93},
      {"smiles": "Cc1ccc(/C=N/N2CCN(c3ccncc3S(=O)(=O)N3CCCCC3)CC2)cc1", "inhibition": 7.81},
      {"smiles": "Cc1cc2c(s1)CCCCC(=O)N2", "inhibition": -2.34},
      {"smiles": "O=C1CCCc2sc3c(c2N1)CCCCC3", "inhibition": -8.7},
      {"smiles": "Cc1cc(C(=O)NC(Cc2ccccc2)C(=O)O)c(C)o1", "note": "(stereo not given)", "inhibition": 1.76},
      {"smiles": "O=C(CNC(=S)N(CCCN1CCOCC1)Cc1cccs1)NCCN1CCOCC1", "inhibition": 5.22},
      {"smiles": "NC(=O)CN1C(=O)C2C3c4ccccc4C(c4ccccc43)C2C1=O", "note": "(stereo not given)", "inhibition": 2.42},
      {"smiles": "CCNc1nc(NCC)nc(N/N=C/c2cc(OC)c(OC)c(OC)c2)n1", "inhibition": -2.94},
      {"smiles": "Cc1cc(-c2c(C)[nH]n(-c3ccc(Cl)cc3)c2=O)n[nH]1", "inhibition": 65.3},
      {"smiles": "Cc1[nH]n(-c2ccccc2)c(=O)c1-c1ccccc1", "inhibition": -7.21},
      {"smiles": "CCOC(=O)C1=C(O)/C(=C/c2ccc(OCC(=O)O)c(OC)c2)SC1=Nc1ccc(OC)cc1", "inhibition": 17.4},
      {"smiles": "CCNc1nc(N2CCCC2)nc(N2CCCC2)n1", "inhibition": 1.64},
      {"smiles": "CC(C)(C)Nc1nc(N2CCCC2)nc(N2CCCC2)n1", "inhibition": 14.2},
      {"smiles": "CCOc1ccc(Nc2nc(N3CCCC3)nc(N3CCN(c4ccc(OC)cc4)CC3)n2)cc1", "inhibition": -4.38},
      {"smiles": "COc1ccc(N2CCN(c3nc(Nc4ccc(C)c(F)c4)nc(N4CCCC4)n3)CC2)cc1", "inhibition": 1.07},
      {"smiles": "O=C(NC(=S)NCCSc1ccccc1)c1cccnc1", "inhibition": 4.56},
      {"smiles": "COc1ccc(S(=O)(=O)NC2CCCCC2)cc1-n1cnnn1", "inhibition": -10.3},
      {"smiles": "Fc1cccc(Cl)c1/C=N/Nc1ccccn1", "inhibition": 3.42},
      {"smiles": "COc1ccc(Cn2c(O)c(/C=N/NC(=O)c3ccccc3)c(=O)[nH]c2=O)cc1", "inhibition": -2.76},
      {"smiles": "O=c1[nH]c(=O)n(Cc2ccccc2Cl)c(O)c1C=Nc1ccc(F)cc1", "inhibition": 3.81},
      {"smiles": "Cn1c(O)c(/C=C2/C=CC=N2)c(=O)[nH]c1=O", "inhibition": 1.64},
      {"smiles": "C=CCn1c(O)c(/C=C2/C=CC=N2)c(=O)[nH]c1=O", "inhibition": 49},
      {"smiles": "O=C(NC1CCCCC1)N1CCCc2ccccc21", "inhibition": -7.82},
      {"smiles": "Cc1ccc(CC2C(=O)N(CC(=O)O)C(=O)C2C)cc1", "note": "(stereo not given)", "inhibition": -14.9},
      {"smiles": "O=C(Nc1ccccn1)C(=O)Nc1ccccn1", "inhibition": -5},
      {"smiles": "CCCCNC(=O)Nc1ccccn1", "inhibition": -6.21},
      {"smiles": "CC(O)Cc1cn([C@@H](CCCCNC(=O)OC(C)(C)C)C(=O)N2CCN(C(=O)OC(C)(C)C)CC2)nn1", "note": "(stereo not given in full)", "inhibition": -10.7},
      {"smiles": "CO/C=C/C#CC1(O)CCN(C)CC1", "inhibition": -1.81},
      {"smiles": "O=C(NCC1CCCO1)c1cc(C(=O)c2ccc(Cl)cc2Cl)c[nH]1", "note": "(stereo not given)", "inhibition": 2.36},
      {"smiles": "COCCCNC(=S)Nc1ccc(C)cc1", "inhibition": -3.56},
      {"smiles": "CCCCCc1cc(=O)oc2c(C(CCN3CCN(c4ccccc4)CC3)c3ccc(N(C)C)cc3)c(OC)cc(OC)c12", "note": "(stereo not given)", "inhibition": 12.8},
      {"smiles": "COc1cc(OC)c2ccc(=O)oc2c1C(CCN1CCCC1)c1ccc(N(C)C)cc1", "note": "(stereo not given)", "inhibition": -8.24},
      {"smiles": "CCCCCc1cc(=O)oc2c(C(CCN3CCN(c4ccccc4)CC3)c3ccc4c(c3)OCO4)c(OC)cc(OC)c12", "note": "(stereo not given)", "inhibition": 22.5},
      {"smiles": "COc1ccc(C(CCN2CCCC(C)C2)c2c(OC)cc(OC)c3c(C)cc(=O)oc23)cc1", "note": "(stereo not given)", "inhibition": 1.05},
      {"smiles": "COc1cc(OC)c2ccc(=O)oc2c1C(CCN1CCCC(C)C1)c1ccc(N(C)C)cc1", "note": "(stereo not given)", "inhibition": -10.1},
      {"smiles": "COc1cc(OC)c2c(C)cc(=O)oc2c1C(CCN1CCOCC1)c1ccc(N(C)C)cc1", "note": "(stereo not given)", "inhibition": -12.1},
      {"smiles": "COc1ccc(C(CCN2CCOCC2)c2c(OC)cc(OC)c3c(C)cc(=O)oc23)cc1", "note": "(stereo not given)", "inhibition": -3.23},
      {"smiles": "COc1ccc(C(CCN2CCCC(C)C2)c2c(OC)cc(OC)c3c2OC(=O)CC3c2cc(OC)c(OC)c(OC)c2)cc1", "note": "(stereo not given)", "inhibition": -7.36},
      {"smiles": "N/C(=N/OC(=O)c1ccccc1F)c1nonc1N", "inhibition": 1.17},
      {"smiles": "S=C(NCC1CCCO1)N1CCN(Cc2ccccc2Cl)CC1", "note": "(stereo not given)", "inhibition": -6.51},
      {"smiles": "CCOC(=O)c1cnn(CCOC(=O)c2ccccc2F)c1NC(=O)c1ccccc1F", "inhibition": -4.26},
      {"smiles": "Clc1ccc(-c2c(C3=NCCCN3)nnn2-c2ccc(Cl)cc2)cc1", "inhibition": 2.74},
      {"smiles": "Cc1cc(=O)[nH]c(SCc2nc3ccccc3n2Cc2ccccc2)n1", "inhibition": -7.65},
      {"smiles": "Cc1ccc(C(=O)Cn2nnc(-c3cccs3)n2)cc1", "inhibition": -5.53},
      {"smiles": "CCN1CCN(Cc2ccc(NC(=O)c3ccc(C)c(NC(=O)c4cccc5[nH]ccc45)c3)cc2C(F)(F)F)CC1", "inhibition": -5.49},
      {"smiles": "CCN1CCN(Cc2ccc(NC(=O)c3ccc(C)c(NC(=O)N4CCNC4=O)c3)cc2C(F)(F)F)CC1", "inhibition": -4.19},
      {"smiles": "CCN1CCN(Cc2ccc(NC(=O)c3ccc(C)c(NC(=O)c4nccn4C)c3)cc2C(F)(F)F)CC1", "inhibition": 2},
      {"smiles": "CCN1CCN(Cc2ccc(NC(=O)c3ccc(C)c(NC(=O)c4ccno4)c3)cc2C(F)(F)F)CC1", "inhibition": 1.48},
      {"smiles": "Cc1ccc(S(=O)(=O)N2CCOCC2)cc1NC(=O)CN1CCC(Cc2ccccc2)CC1", "inhibition": 9.42},
      {"smiles": "CC(C)(C)C(=O)COC(=O)c1ccccc1O", "inhibition": 10.3},
      {"smiles": "Cc1cc(C(=O)OCC(=O)N2CC(C)CC(C)C2)c(C)o1", "note": "(stereo not given)", "inhibition": -6.8},
      {"smiles": "COc1cccc(C(=O)OCC(=O)c2c[nH]c3ccccc23)c1O", "inhibition": 7.28},
      {"smiles": "CC1CC(C)CN(C(=O)COC(=O)c2ccc[nH]c2=O)C1", "note": "(stereo not given)", "inhibition": -10},
      {"smiles": "CC(=O)OCC(=O)c1c[nH]c2ccccc12", "inhibition": -1.25},
      {"smiles": "CC1CCN(C(=O)COC(=O)c2cc(Cl)cc(Cl)c2N)CC1", "inhibition": -13.4},
      {"smiles": "COc1cc2ccccc2cc1C(=O)OCC(=O)N1CCOCC1", "inhibition": -12.6},
      {"smiles": "CCOC(=O)c1c(C)[nH]c(C)c1C(=O)COC(=O)c1cc2ccccc2cc1O", "inhibition": -1.14},
      {"smiles": "COc1ccccc1C/C(N)=N/OC(=O)c1ccc(C)c([N+](=O)[O-])c1", "inhibition": 3.93},
      {"smiles": "Cc1nnc(SCC(=O)N2CCN(S(=O)(=O)c3ccc(Cl)cc3)CC2)[nH]c1=O", "inhibition": -6.4},
      {"smiles": "COc1ccc(C(=O)CSc2nnc(NC(=O)C3CC(=O)N(c4ccccc4C)C3)s2)cc1", "note": "(stereo not given)", "inhibition": 2.7},
      {"smiles": "O=C(Nc1c(-c2cccs2)nc2ccccn12)c1ccc2ccccc2c1", "inhibition": 0.95},
      {"smiles": "CCC(CC)C(=O)Nc1cccc(-c2nc3ccccc3o2)c1", "inhibition": 0.04},
      {"smiles": "CCN(CC)C(=O)CC(c1ccccc1)c1ccco1", "note": "(stereo not given)", "inhibition": -14.2},
      {"smiles": "Cc1cc(C)nc(N(C#N)CCOc2ccc(Cl)cc2)n1", "inhibition": -4.66},
      {"smiles": "Cn1c(=O)c2c(nc(SCCN3CCCCC3)n2Cc2ccccc2)n(C)c1=O", "inhibition": -2.51},
      {"smiles": "CC(C)C(NC(=O)c1ccccc1F)C(=O)Nc1ccc2c(c1)OCO2", "note": "(stereo not given)", "inhibition": 1.73},
      {"smiles": "CN(C)C(=O)/C(=C\\c1cccc(Oc2ccccc2)c1)NC(=O)c1ccccc1", "inhibition": 4.22},
      {"smiles": "C/C(=N\\NC(=O)c1cc(-c2cccnc2)nc2ccccc12)c1ccccc1O", "inhibition": 2.39},
      {"smiles": "O=C(COc1ccc(Cl)cc1)OCC(=O)N1CCCC1", "inhibition": 0.56},
      {"smiles": "O=C(COC(=O)c1cc(Br)ccc1Cl)NC1CC1", "inhibition": 26.2},
      {"smiles": "O=C(OCC(=O)N1CCCC1)c1cc(Br)ccc1Cl", "inhibition": 7.39},
      {"smiles": "O=C(OCC(=O)N1CCCCC1)c1ccccc1SCC(=O)N1CCCCC1", "inhibition": 9.57},
      {"smiles": "CCC1CCCCN1C(=O)COC(=O)c1n[nH]c2ccccc12", "note": "(stereo not given)", "inhibition": -3.06},
      {"smiles": "O=C(COc1ccc(Cl)cc1)OCC(=O)N1CCCCCC1", "inhibition": 7.95},
      {"smiles": "Cc1cc(C(=O)OCC(=O)N2CCCC2)c2ccccc2n1", "inhibition": -17.2},
      {"smiles": "CCC1CCCCN1C(=O)CCCOc1ccccc1", "note": "(stereo not given)", "inhibition": -1.7},
      {"smiles": "O=C(CNS(=O)(=O)c1ccccc1)Nc1ccc2c(c1)OCO2", "inhibition": 0.17},
      {"smiles": "O=C(Nc1ccccc1C(=O)N1CCNCC1)c1ccco1", "inhibition": -1.36},
      {"smiles": "CC1CCc2nn(CC(=O)Nc3c(F)cc(F)cc3Br)cc2C1", "note": "(stereo not given)", "inhibition": 0.73},
      {"smiles": "Cc1cc(C(=O)N2CCCC(C(=O)c3cccc(C(F)(F)F)c3)C2)nc(C)n1", "note": "(stereo not given)", "inhibition": -11},
      {"smiles": "COc1ccc(Cl)cc1-c1csc(N)n1", "inhibition": -2.91},
      {"smiles": "O=C(CSc1nc2ccc([N+](=O)[O-])cc2[nH]1)c1ccc2ccccc2c1", "inhibition": 13.4},
      {"smiles": "Cc1ccc(NS(=O)(=O)c2cc(C(=O)NCc3ccccn3)ccc2Cl)cc1C", "inhibition": 4.55},
      {"smiles": "CC(=O)Nc1cccc(NC(=O)c2cc(C)on2)c1", "inhibition": -10.6},
      {"smiles": "CC(=O)c1ccc(NC(=O)Cn2nc(C)c([N+](=O)[O-])c2C)cc1", "inhibition": 2.02},
      {"smiles": "CN(C)CCN1CC(C(=O)O)CC1=O", "note": "(stereo not given)", "inhibition": -2.28},
      {"smiles": "CN1CCN(S(=O)(=O)c2ccc(-c3noc(C4CCN(S(C)(=O)=O)CC4)n3)cc2)CC1", "inhibition": -1.89},
      {"smiles": "O=C(Oc1ccc(/C=N/O)cc1)c1ccccc1", "inhibition": 30.8},
      {"smiles": "O=C(O)c1ccc(N/N=C/c2ccc(OC(=O)c3ccccc3Cl)cc2)cc1", "inhibition": 4.34}
    ]}
  ]
}
